The list is not random: actives were taken first. Their share in the collection is about 13%.
Lmaj promast = inhibitors of Leishmania major promastigote growth | inhibition, % at 10 µM | Leishmania major promastigotes, resazurin fluorescence viability | 200,000 compounds, 9% hits; in the data active = inhibition above about 50%;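 note: promastigotes grown with compound for 44 hours at 28 °C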
RAM network inh = inhibitors of the yeast RAM network | S. cerevisiae dse1pr::URA3 reporter, 5-FOA growth OD615, 2 d; analog-sensitive cbk1-as2 kinase mutant strain | inhibition, % at 50 µM | 190,000 compounds, 1.8% hits;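 active = inhibition above a set limit, 3 SD over mean compound inhibition, cut at about 8.4% in these data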;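 note: 0% = DMSO-only wells with no growth and 100% = 10 µM 1-NA-PP1 full growth; inhibition rescues growth on 5-FOA so higher OD means more RAM inhibition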
CHOP inh = blocks CHOP induction under ER stress; inhibition, % at 10 µM; CHO-K1 CHOP-promoter luciferase, tunicamycin-induced, 15-18 h; 220,000 compounds, 3.8% hits;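 active = compounds that reduced the stress-induced luciferase reporter signal by more than about 70% of percent inhibition, limit read from the data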;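 note: 0% = tunicamycin plus vehicle and 100% = wells without tunicamycin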
WT yeast gro inh = growth inhibition of WT yeast, mitochondrial fusion screen; AID 1362; mitochondrial fusion phenotypic screen, WT strain; 190,000 compounds, 2.1% hits; inhibition, % at 10 µM; in the data active = inhibition above about 58%; tested in S. cerevisiae
Numbers without * were called inactive; / = no result given.

SMILES	Lmaj promast	RAM network inh	CHOP inh	WT yeast gro inh
O=C1/C(=C\c2ccc3c(c2)OCO3)CCC/C1=C/c1ccc2c(c1)OCO2	48	8	42	-2
Cc1cc(C)cc(N(CCC(=O)Nc2nnc(C3CC3)s2)S(=O)(=O)c2ccc(Cl)cc2)c1	82*	3	56	-2
COc1cccc(C2CC(c3c(-c4ccccc4)c4cc(Cl)ccc4[nH]c3=O)=NN2S(C)(=O)=O)c1OC (configuration not stated)	100*	6	54	2
COc1cc(NC(=O)CSc2cc(C)c3cc(C)cc(C)c3n2)c(C(=O)O)cc1OC	/	/	17	/
O=C(Nc1csc([N+](=O)[O-])c1)Nc1c(Cl)cccc1Cl	/	/	2	/
CCOCCCNc1ncnc2c1[nH]c1ccccc12	44	1	47	-15
Cc1cc(C)n2nc(C(=O)Nc3ccc4c(c3)OCO4)nc2n1	67*	1	-7	2
COc1ccccc1/C=C/C(=O)Nc1cccc(S(=O)(=O)NC2=NCCCCC2)c1	11	6	30	12
COc1ccccc1N(C)S(=O)(=O)c1ccc(Cl)c(C(=O)NC2=NCCS2)c1	57*	-1	-22	8
Cc1nc2cc(NCc3cc([N+](=O)[O-])ccc3O)ccc2n1Cc1ccccc1	-4	2	-16	-2
COc1ccc(-n2c(COc3cccc4ccccc34)nnc2SCC#N)cc1	55*	6	20	48
COc1cc2c(cc1OC)C(c1cccs1)N(C(=O)C(C)C)CC2 (configuration not stated)	73*	0	-11	17
Cc1ccc(CN(CC(=O)N/N=C/c2ccco2)S(=O)(=O)c2ccc(C)cc2)cc1	-4	-1	-1	14
O=C(NC1CCCC1)c1n[nH]c2ccccc12	-1	1	14	0
CC(C)Cn1cc(C(=O)NCc2cccs2)c2c3ccccc3n(C)c2c1=O	1	6	94*	18
CC(C)CCN(C(=S)Nc1cccc(F)c1)C(C)c1cccs1 (configuration not stated)	21	-1	56	59*
O=C(NCc1cn(-c2ccccc2)nc1-c1ccccc1)c1cc([N+](=O)[O-])cc([N+](=O)[O-])c1	100*	2	6	0
COc1cc2[nH]c(=O)n(CCC(=O)N3CCN(c4cccc(C)c4C)CC3)c(=O)c2cc1OC	13	1	93*	29
Cc1cc(NCCCN2CCOCC2)n2ncc(-c3ccccc3)c2n1	32	1	4	6
CN(C)S(=O)(=O)c1cc(NC(=O)COC(=O)Cc2ccc(Cl)cc2Cl)ccc1Cl	-4	2	19	34
CCn1c(SCC(=O)Nc2cc(C)on2)nc2sc3c(c2c1=O)CCCC3	0	0	107*	-10
Cc1cc(N2CCN(C)CC2)nc2ccc(NC(=S)N3CCCCC3)cc12	33	0	15	28
COc1cccc(CC2(CO)CCCN(Cc3ccc4c(c3)OCCO4)C2)c1 (configuration not stated)	53*	1	-7	2
O=C(OCCCCN1C(=O)c2ccccc2C1=O)c1n[nH]c2ccccc12	21	2	23	5
CN(C)CCNC(=O)c1c(CSc2ccccc2)noc1C(=O)NCc1ccccc1	/	/	16	/
SMILES	Lmaj promast	RAM network inh	CHOP inh	WT yeast gro inh
Clc1ccc(-n2ncc3c(NCCCn4ccnc4)ncnc32)cc1	100*	0	-23	18
Cc1cccc(OCC(O)Cn2c(-n3nc(C)cc3C)nc3c2c(=O)[nH]c(=O)n3C)c1 (configuration not stated)	7	8	73*	0
COc1cccc(C(=O)C2CCCN(Cc3cccc(-n4nc(C)cc4C)c3)C2)c1 (configuration not stated)	9	-1	18	21
O=C(Nc1cccc(Cl)c1)c1ccc(F)c(S(=O)(=O)N2CCN(c3ccccn3)CC2)c1	13	6	74*	26
CCN(C(=O)COC(=O)c1ccc(Cl)c(N)c1)C1CCS(=O)(=O)C1 (configuration not stated)	-5	1	-17	10
Cc1ccc(Nc2nc(CSc3nnc(-c4ccncc4)n3C)cs2)cc1	2	1	2	11
COC(=O)c1cc(NC(=O)CC2SC(=Nc3ccccc3)N(CCc3c[nH]c4ccccc34)C2=O)cc(C(=O)OC)c1 (configuration not stated)	99*	7	52	8
Cc1ccc(C)c2[nH]c(=O)c(CN(CCN3CCOCC3)Cc3nnnn3CC3CCCO3)cc12 (configuration not stated)	6	-1	-17	-7
COc1ccc(S(=O)(=O)Nc2cc3c4c(oc3c3ccccc23)CC(C)(C)CC4=O)cc1	100*	6	36	37
CCOC(=O)C1=C(C)N=C2c3ccccc3C(=O)C2C1c1ccccc1 (configuration not stated)	-3	8	24	0
COCc1cccc(N2C(=O)CC(C3C=C(C)C4C(=O)N(c5cccc(COC)c5)C(=O)C4C3)C2=O)c1 (configuration not stated)	-3	2	-1	9
Cc1ccc(CNC(=O)CCC2CCCN(Cc3cccc4cccnc34)C2)o1 (configuration not stated)	5	2	10	7
c1ccc(-n2cc(CN3CCCC(CN4CCCC4)C3)c(-c3ccc4c(c3)OCO4)n2)cc1 (configuration not stated)	100*	-1	-7	-10
Cc1[nH]c2ccc3ncccc3c2c1C	56*	1	24	0

Compound activity (PubChem BioAssay)
